Experimental findings from ChEMBL document CHEMBL3988442, “University of Dundee, Small-Polar-MMV Screening Library” (2021) are described below.

What all share (design): scale not given: direction of the effect not stated beside the values
Assay [1] deals with Protein translocase subunit SecA (Escherichia coli (strain K12)) (UniProt P10408). Put plainly: Assay to Identify E. coli SecA ATPase Inhibitors. Type of assay: functional. Particulars: 30 µM.
Assay [2] deals with T1, Ubiquitin-activating enzyme e1, putative (Leishmania donovani (strain BPK282A1)) (UniProt E9BSI1).
T1 sequence (whole entry): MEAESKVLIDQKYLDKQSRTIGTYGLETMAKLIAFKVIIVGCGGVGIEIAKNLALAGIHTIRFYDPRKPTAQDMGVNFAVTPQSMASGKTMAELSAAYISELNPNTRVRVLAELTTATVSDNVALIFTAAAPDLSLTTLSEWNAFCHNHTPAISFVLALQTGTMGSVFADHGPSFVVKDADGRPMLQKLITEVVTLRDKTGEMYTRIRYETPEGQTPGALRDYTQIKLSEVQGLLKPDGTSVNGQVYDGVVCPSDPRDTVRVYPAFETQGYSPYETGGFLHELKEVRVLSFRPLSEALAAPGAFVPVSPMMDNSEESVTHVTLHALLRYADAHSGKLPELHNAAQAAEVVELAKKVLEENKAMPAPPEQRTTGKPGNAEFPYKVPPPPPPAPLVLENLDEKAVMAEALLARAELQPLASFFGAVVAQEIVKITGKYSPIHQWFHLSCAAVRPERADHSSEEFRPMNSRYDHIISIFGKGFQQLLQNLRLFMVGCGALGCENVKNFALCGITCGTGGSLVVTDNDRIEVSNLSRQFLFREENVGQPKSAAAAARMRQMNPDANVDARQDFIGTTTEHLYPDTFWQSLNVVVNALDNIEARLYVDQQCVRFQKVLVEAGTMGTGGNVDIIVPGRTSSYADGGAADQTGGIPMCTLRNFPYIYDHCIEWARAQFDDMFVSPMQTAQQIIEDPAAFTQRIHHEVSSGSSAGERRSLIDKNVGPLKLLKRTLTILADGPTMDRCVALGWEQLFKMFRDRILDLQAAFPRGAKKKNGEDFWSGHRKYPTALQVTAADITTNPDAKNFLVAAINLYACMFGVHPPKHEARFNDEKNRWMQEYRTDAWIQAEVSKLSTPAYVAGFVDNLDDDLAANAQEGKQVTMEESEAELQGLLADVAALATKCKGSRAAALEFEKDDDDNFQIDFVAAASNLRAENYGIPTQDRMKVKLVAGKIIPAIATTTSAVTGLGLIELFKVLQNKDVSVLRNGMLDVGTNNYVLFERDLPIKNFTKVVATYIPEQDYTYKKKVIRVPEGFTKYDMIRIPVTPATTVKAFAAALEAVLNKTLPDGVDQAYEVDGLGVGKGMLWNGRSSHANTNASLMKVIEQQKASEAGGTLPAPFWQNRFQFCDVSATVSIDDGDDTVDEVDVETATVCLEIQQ
Put plainly: Leishmania donovani Ubiquitin Activating Enzyme (LdE1). The assay is classed as functional. Particulars: 30 µM.

The target in assay [3] is AMP-activated protein kinase, AMPK (Homo sapiens) (UniProt P54646+O43741+P54619+Q9UGJ0+Q9Y478+Q13131+Q9UGI9). Put plainly: AMP-dependent Kinase enzyme assay. An in vitro enzyme assay that detects ADP turnover that is directly proportional to AMPK activity. This uses naive AMPK that is activated during the assay with MK-8722. The assay is classed as functional. Particulars: 30 µM.

Assay [4] deals with Sialic acid-binding Ig-like lectin 9 (Homo sapiens) (UniProt Q9Y336). Put plainly: Hs-Siglec9 ALPHAscreen SOP 20170721. Particulars: 10 µM. (In general: Bead proximity is the source of the signal in Alpha formats.)
A further assay relates to Trypanosoma cruzi. Put plainly: Trypanosoma cruzi phosphomannomutase and mannose-1-phosphate guanylyltransferase assay. Particulars: 10 µM. Type of assay: functional.
Assay [5] addresses T2, Arginase-2, mitochondrial (Homo sapiens) (UniProt P78540).
T2 sequence (whole entry): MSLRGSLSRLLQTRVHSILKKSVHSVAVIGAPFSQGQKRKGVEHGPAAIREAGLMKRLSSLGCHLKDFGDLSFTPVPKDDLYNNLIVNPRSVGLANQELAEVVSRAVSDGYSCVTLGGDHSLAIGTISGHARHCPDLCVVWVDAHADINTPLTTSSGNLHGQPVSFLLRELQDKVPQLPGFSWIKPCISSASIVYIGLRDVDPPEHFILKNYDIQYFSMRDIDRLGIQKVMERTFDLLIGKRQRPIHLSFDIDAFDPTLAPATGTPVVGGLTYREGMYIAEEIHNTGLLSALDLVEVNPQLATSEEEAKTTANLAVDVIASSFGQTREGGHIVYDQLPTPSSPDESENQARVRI
Put plainly: in vitro enzyme assay to detect the production of urea directly proportional to the activity of Arginase II. Note: in the data most compounds retested in dose-response had high values. Type of assay: functional. Particulars: 33.3 µM.

Assay [6] addresses T3, Proteasome subunit beta (Trypanosoma cruzi) (UniProt O96673).
T3 sequence (whole entry): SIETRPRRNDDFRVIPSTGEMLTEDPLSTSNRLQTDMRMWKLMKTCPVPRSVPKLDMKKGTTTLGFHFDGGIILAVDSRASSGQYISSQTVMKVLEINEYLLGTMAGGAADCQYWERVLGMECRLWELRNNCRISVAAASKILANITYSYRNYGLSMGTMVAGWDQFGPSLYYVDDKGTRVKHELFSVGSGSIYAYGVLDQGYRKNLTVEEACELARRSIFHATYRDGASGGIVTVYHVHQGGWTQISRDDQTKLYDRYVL
Put plainly: Trypanosoma cruzi proteasome chymotrypsin-like activity (TcProtChymo) assay. Note: in the data most compounds retested in dose-response had high values. Particulars: 9.37 µM. The assay is classed as functional.

Another assay is filed under the species Homo sapiens. Put plainly: To identify inhibition of the IFN signalling (Jak-Stat) pathway via expression of an eGFP reporter gene under the control of an IFN-stimulated response element (ISRE) containing MxA promoter. The assay is classed as functional. Particulars: 30 µM. (In general: A reporter such as luciferase makes a cellular process visible.)
The target of assay [7] is T4, Tyrosyl-tRNA synthetase, putative (Trypanosoma cruzi (strain CL Brener)) (UniProt Q4DSP6).
T4 sequence (whole entry): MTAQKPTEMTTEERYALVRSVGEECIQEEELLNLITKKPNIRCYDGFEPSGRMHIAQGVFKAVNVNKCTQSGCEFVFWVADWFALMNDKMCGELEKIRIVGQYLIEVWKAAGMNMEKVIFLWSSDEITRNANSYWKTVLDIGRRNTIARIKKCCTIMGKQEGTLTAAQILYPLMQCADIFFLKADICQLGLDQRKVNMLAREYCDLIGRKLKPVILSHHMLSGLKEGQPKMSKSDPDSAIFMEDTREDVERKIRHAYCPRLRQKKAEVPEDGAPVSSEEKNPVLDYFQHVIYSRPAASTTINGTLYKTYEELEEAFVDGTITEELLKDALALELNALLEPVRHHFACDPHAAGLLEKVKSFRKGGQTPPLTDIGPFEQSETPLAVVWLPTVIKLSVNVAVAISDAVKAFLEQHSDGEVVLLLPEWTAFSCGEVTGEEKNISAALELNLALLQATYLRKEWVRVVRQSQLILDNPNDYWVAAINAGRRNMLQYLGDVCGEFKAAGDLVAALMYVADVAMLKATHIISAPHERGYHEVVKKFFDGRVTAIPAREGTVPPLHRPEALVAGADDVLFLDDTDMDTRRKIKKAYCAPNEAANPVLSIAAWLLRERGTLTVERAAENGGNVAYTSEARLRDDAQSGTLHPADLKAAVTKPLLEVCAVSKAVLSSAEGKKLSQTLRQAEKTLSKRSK
Put plainly: Trypanosoma cruzi tyrosyl tRNA synthetase (TcYRS) _High Tyrosine SOP. Note: in the data most compounds retested in dose-response had high values. The assay is classed as functional. Particulars: 30 µM.

For assay [8], the target named is T4, Tyrosyl-tRNA synthetase, putative (Trypanosoma cruzi (strain CL Brener)). Put plainly: Trypanosoma cruzi tyrosyl tRNA synthetase (TcYRS) SOP. Type of assay: functional. Particulars: 30 µM.
Assay [9] addresses Chromo domain-containing protein 1 (Saccharomyces cerevisiae (strain ATCC 204508 / S288c) (Baker's yeast)) (UniProt P32657). Put plainly: ScCHD-1 Enzyme Inhibition Assay. Note: in the data most compounds retested in dose-response had high values. The assay is classed as functional. Particulars: 30 µM.

For some of these results: Results with a measured potency or affinity are listed apart.

Chromo domain-containing protein 1 (Saccharomyces cerevisiae (strain ATCC 204508 / S288c) (Baker's yeast)), sequence (P32657 whole entry, the tested form may be a part): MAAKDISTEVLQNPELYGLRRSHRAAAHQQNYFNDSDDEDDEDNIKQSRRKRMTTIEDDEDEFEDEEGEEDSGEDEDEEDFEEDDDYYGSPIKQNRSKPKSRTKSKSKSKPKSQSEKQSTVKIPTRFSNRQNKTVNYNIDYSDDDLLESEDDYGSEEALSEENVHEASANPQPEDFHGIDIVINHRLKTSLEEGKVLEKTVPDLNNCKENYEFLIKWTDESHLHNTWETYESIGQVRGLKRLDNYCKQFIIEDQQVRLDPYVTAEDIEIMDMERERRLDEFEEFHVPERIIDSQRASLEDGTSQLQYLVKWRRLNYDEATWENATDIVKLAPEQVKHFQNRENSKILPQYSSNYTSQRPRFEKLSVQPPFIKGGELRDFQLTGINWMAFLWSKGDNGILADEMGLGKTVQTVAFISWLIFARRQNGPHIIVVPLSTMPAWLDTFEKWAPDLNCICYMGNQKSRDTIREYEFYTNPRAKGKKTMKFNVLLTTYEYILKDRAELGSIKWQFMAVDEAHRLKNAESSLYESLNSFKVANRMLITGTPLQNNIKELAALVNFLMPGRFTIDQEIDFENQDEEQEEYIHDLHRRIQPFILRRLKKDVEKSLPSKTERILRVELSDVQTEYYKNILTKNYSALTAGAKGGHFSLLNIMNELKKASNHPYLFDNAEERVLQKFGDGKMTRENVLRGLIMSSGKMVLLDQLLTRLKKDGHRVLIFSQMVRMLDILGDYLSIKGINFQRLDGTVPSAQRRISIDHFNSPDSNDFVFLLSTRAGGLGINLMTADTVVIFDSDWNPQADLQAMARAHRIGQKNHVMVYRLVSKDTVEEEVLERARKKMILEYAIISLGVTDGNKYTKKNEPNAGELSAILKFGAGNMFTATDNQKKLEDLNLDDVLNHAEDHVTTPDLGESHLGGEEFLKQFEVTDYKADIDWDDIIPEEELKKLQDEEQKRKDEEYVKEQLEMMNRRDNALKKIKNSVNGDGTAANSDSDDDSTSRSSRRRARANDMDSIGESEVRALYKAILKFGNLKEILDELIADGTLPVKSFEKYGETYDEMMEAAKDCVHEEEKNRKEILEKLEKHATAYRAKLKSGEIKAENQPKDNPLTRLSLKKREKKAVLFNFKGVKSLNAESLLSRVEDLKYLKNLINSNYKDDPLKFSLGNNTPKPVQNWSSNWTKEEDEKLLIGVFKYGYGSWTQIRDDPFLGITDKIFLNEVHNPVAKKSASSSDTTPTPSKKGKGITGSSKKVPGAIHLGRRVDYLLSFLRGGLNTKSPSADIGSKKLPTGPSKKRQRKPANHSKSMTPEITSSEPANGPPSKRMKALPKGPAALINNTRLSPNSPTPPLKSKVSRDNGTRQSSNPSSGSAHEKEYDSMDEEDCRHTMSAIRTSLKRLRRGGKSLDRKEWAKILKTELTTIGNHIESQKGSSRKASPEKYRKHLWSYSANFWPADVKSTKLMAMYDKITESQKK
Protein translocase subunit SecA (Escherichia coli (strain K12)), sequence (P10408 whole entry): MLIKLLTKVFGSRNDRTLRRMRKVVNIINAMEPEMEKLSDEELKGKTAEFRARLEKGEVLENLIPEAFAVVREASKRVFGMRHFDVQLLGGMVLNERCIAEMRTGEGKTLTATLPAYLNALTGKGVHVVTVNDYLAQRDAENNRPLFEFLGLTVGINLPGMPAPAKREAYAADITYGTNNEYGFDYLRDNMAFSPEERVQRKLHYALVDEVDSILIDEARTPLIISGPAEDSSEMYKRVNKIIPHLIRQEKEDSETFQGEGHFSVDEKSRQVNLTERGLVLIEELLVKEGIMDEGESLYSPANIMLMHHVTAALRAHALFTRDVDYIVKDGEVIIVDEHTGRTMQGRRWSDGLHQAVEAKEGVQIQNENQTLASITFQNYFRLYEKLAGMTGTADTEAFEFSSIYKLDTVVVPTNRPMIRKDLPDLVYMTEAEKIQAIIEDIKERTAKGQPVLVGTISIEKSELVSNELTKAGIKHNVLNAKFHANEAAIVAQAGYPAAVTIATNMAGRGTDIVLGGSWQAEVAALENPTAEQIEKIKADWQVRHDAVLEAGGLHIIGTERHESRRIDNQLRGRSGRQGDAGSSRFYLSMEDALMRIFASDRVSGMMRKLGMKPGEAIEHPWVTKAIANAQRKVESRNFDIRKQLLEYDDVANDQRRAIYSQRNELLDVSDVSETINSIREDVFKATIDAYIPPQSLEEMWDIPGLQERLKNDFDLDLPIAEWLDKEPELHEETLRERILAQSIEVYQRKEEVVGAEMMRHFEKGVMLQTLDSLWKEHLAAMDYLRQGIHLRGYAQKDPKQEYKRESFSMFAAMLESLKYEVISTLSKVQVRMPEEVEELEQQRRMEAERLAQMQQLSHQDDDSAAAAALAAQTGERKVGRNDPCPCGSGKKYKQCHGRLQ
Sialic acid-binding Ig-like lectin 9 (Homo sapiens), sequence (Q9Y336 whole entry): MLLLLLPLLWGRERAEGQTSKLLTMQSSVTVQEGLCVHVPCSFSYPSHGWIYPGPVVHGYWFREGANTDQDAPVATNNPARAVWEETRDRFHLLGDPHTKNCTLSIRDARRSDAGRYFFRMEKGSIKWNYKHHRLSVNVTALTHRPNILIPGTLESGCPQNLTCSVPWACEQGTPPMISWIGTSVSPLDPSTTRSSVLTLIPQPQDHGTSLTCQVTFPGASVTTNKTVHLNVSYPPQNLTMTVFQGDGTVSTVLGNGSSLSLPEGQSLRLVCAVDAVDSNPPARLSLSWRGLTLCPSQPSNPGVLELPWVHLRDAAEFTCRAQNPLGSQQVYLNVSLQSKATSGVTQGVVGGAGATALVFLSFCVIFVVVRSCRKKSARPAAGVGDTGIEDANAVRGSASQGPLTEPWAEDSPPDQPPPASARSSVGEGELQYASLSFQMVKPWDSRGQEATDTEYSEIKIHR

In the case of `Cc1nc(C)n(CC2CN(c3nnc(C)c(C)c3C#N)CCO2)n1` (stereo not drawn), the Percent Effect in assay [1] is -5.18%; in [2], 7.89%; in assay [3] it was 1.44%; in [4], 6.73%; in the assay on Trypanosoma cruzi, 1.13%; in [5], 2.68%. Moreover, the Percent Effect came out at 8.52% in assay [6]; 1.18% in the assay filed under Homo sapiens; 7.35% in assay [7]; 12.2% in assay [8]; 0.234% in [9].

With `CC(C)Oc1cccc(CNC(=O)NC(C)(C(=O)O)c2ccco2)c1` (stereo not drawn), the Percent Effect in [1] is -2.82%; in assay [2] it was 13.2%; in [3], -1.29%; in [4], 13.7%; in the assay on Trypanosoma cruzi, 3.08%; in assay [5], -1.08%. The Percent Effect in [6] is -2.79%; in the assay listed under Homo sapiens, -7.9%; in [7], 9.36%; in assay [8], 18.5%; in [9] it was -0.593%.

Take `CC(=O)c1cccc(OCCCC(=O)N(C)CCc2ccncc2)c1`: the Percent Effect in assay [1] is -2.19%; in assay [2] it was 8.11%; in assay [3], -3.93%; in [4] it was 2.37%; in the assay on Trypanosoma cruzi, 3.67%; in assay [5], -1.91%. For the same compound, the Percent Effect in assay [6] was 16.4%; in the assay filed under Homo sapiens, 16.1%; in [7], 8.99%; in assay [8] it was 17.1%; in assay [9], -2.34%.

Turning to `Cn1cc(C(=O)NCc2cn3c(n2)CN(Cc2ccccn2)CC3)cn1`, the Percent Effect in assay [1] was -7.16%; in [2], 2.7%; in [3], 4.33%; in [4], -3.43%; with Trypanosoma cruzi, 2.73%; in assay [5], 2.08%. Further, the Percent Effect is -0.254% in [6]; -6.36% in the assay filed under Homo sapiens; 6.93% in assay [7]; 8.54% in assay [8]; -1.37% in [9].

For `Cc1cc(NC(=O)CCc2ccsc2)n(C)n1`, the Percent Effect was -8.05% in assay [1]; 4.17% in [2]; -4.38% in assay [3]; -1.11% in [4]; -3.98% in the assay with Trypanosoma cruzi; 3.97% in assay [5]. The Percent Effect in [6] is 17.7%; in the assay filed under Homo sapiens, -3.97%; in assay [7], 1.05%; in assay [8] it was 7.69%; in assay [9], -4.62%.

Take `CCCSCC(=O)Nc1ncn(CC(=O)NCc2ccccc2)n1`: the Percent Effect in assay [1] was -2.05%; in assay [2] it was 8%; in assay [3] it was -1.58%; in assay [4], 7.45%; in the assay with Trypanosoma cruzi, 3.6%; in assay [5], 13.5%. Moreover, the Percent Effect was 12.9% in assay [6]; 4.31% in the assay listed under Homo sapiens; 6.01% in [7]; 16.1% in assay [8]; -6.22% in [9].

In the case of `CCNc1cc2c(nn1)CCN(C(=O)c1ccc3cc[nH]c3c1)C2`, the Percent Effect in assay [1] was -5.7%; in assay [2], 5.26%; in assay [3] it was 1.7%; in assay [4] it was 1.43%; with Trypanosoma cruzi it was 6.96%; in assay [5] it was -2.3%. Besides, the Percent Effect was 1.34% in assay [6]; -2.63% in the assay listed under Homo sapiens; 8.33% in [7]; 19.5% in assay [8]; -7.29% in assay [9].

`CC(C)n1ccnc1CN1CCCN(C(=O)COC2CCCC2)CC1`: the Percent Effect was -2.6% in [1]; 3.8% in [2]; 6.6% in assay [3]; 4.27% in assay [4]; -1.74% in the assay on Trypanosoma cruzi; -2.8% in assay [5]. The Percent Effect in assay [6] is 4.29%; in the assay filed under Homo sapiens it was 2.51%; in [7] it was -1.04%; in assay [8], 2.53%; in assay [9], -6.72%.
